This is a sample that favours compounds with a hit; in the whole collection about 2.7% have one here.
HepG2 tox-1 = qHTS for Inhibitors of TGF-b: Cytotox Counterscreen. HepG2 CAGA-GFP viability, ATP luminescence, 18 h. Potency, µM (doses to about 46.1 µM), most hits filed as cytotoxic. 410,000 compounds, 0.76% hits
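HepG2 CAGA-GFP cells (1000/well, DMEM with 1% FBS) received compound, then TGF-beta at 500 pg/mL final, and were incubated 18 hours at 37 degrees C. Viability was read by CellTiter-Glo luminescence. Media-only wells were set as complete cell-killing and DMSO as no toxicity.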
TGFb SMAD3 inh = qHTS for Inhibitors of TGF-b; Potency, µM (series often up to 46.1 µM), actives largely listed as inhibitors; HepG2 CAGA-GFP TGF-b/SMAD3 reporter, GFP fluorescence, 18 h; TGF-beta stimulated, 500 pg/mL final; AID 588855, 2011; 410,000 compounds, 1.2% hits; further: nearly all actives have a fitted effect of over 65% in size
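Inhibition was scored as loss of TGF-beta-induced (500 pg/mL final, 18 hours, 37 degrees C) GFP in HEPG2 cells carrying a CAGA-GFP reporter, in DMEM with 1% FBS. Well GFP was summed per cell; Activity was normalised to unstimulated and stimulated DMSO wells, then concentration-response fitting.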
ATXN2 expr inh = Primary qHTS for Inhibitors of ATXN expression | AID 1745845, 2022 | 360,000 compounds, 0.72% hits | Potency, µM (top dose mostly 57 µM), most hits filed as inhibitors | HEK-293 ATXN2-luciferase reporter, luminescence, 24 h; further: nearly all actives have a fitted effect of over 55% in size
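ATXN2-luciferase reporter cells (luciferase flanked by upstream and downstream ATXN2 gene portions) were treated 24 h at 37 °C with compounds at up to 57 uM. SteadyGlo luminescence gave expression; GF-AFC fluorescence gave viability.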
S2 tox = Viability Counterscreen for Primary qHTS for Inhibitors of ATXN expression | S2 cells (HEK-293 line with an ATXN2-luciferase reporter) viability, CellTiter-Fluor protease fluorescence, 24 h | Potency, µM (titrated, usually from 56.7 µM), actives largely listed as cytotoxic | 400,000 compounds, 0.49% hits | AID 651635, 2014; further: nearly all actives have a fitted effect of over 40% in size
ALOX12 inh = Primary qHTS assay for inhibitors of human arachidonate 12S-lipoxygenase (ALOX12): Round 2; Polyunsaturated fatty acid lipoxygenase ALOX12 (Homo sapiens), P18054; purified 12hLO, xylenol orange hydroperoxide absorbance; Potency, µM (series often up to 108 µM), most hits filed as inhibitors; 580,000 compounds, 1.1% hits; AID 1671190, 2021
Target sequence (P18054 whole entry, looked up): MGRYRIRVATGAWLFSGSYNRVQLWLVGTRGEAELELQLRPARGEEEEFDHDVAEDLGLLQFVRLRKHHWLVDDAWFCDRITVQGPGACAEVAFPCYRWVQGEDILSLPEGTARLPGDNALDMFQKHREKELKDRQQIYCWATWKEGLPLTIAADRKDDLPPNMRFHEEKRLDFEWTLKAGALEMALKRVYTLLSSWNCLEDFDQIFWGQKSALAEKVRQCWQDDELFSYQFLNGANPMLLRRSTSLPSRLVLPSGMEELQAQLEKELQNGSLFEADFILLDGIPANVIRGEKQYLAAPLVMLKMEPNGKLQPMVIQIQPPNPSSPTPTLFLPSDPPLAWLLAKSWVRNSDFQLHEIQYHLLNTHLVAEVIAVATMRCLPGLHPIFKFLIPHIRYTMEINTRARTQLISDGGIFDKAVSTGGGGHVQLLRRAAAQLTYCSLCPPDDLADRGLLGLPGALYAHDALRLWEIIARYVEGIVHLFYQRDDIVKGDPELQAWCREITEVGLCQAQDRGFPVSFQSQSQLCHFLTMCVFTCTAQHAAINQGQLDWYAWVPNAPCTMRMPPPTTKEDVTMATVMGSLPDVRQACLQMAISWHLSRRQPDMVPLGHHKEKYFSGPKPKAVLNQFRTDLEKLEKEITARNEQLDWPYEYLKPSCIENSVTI
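Hydroperoxide product was detected by ferrous iron/xylenol orange as the 573 to 405 nm absorbance ratio. Arachidonic acid at 40 uM (final) was turned over for 30 min at room temperature by 150 nM human 12hLO, pH 7.0 Hepes buffer, after 15 min compound preincubation.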
TGFb CAGA inh = qHTS for Inhibitors of TGF-b: Confirmation of Cherry Picks; shares compounds with TGFb SMAD3 inh; HepG2 CAGA-GFP TGF-b reporter, GFP fluorescence, 18 h; cells stimulated with TGF-beta, 500 pg/mL; Potency, µM (titrated, usually from 46.1 µM), most hits filed as inhibitors; 1,600 compounds, 63% hits; AID 720534, 2013; further: nearly all actives have a fitted effect of over 65% in size
HepG2 tox-2 = qHTS for Inhibitors of TGF-b: Cytotox Counterscreen for Cherry Picks | 1,600 compounds, 27% hits | AID 720535, 2013 | Potency, µM (series often up to 46.1 µM), most hits filed as inhibitors | HepG2 CAGA-GFP viability, ATP luminescence, 18 h; cells stimulated with TGF-beta, 500 pg/mL | shares compounds with TGFb SMAD3 inh; further: nearly all actives have a fitted effect of over 70% in size
CCL64 TGFb inh = qHTS for Inhibitors of TGF-b: CCL64 Cells Orthogonal Assay for Cherry Picks; shares compounds with TGFb SMAD3 inh; CCL64 CAGA-GFP reporter, TGF-b stimulated, GFP fluorescence, 18 h; Potency, µM (doses to about 46.1 µM), usual class: inhibitors; 1,600 compounds, 41% hits; AID 720536, 2013; further: nearly all actives have a fitted effect of over 65% in size
TGFb COP inh = qHTS for Inhibitors of TGF-b: Hit Validation in HepG2 Cells using COP promoter; Potency, µM (highest dose often 46.1 µM), usual class: inhibitors; shares compounds with TGFb SMAD3 inh; HepG2 COP-GFP TGF-b reporter, GFP fluorescence, 18 h; cells stimulated by added recombinant TGF-beta; 1,600 compounds, 3% hits; further: nearly all actives have a fitted effect of over 70% in size
Hits are given with their value; . = inactive; ? = inconclusive; / = no result shown; [ ] = remark or other dose. The call rests on the fitted dose curve; in most records, active means well fitted curve in the direction sought with a large enough effect; inconclusive means small, poorly fitted or top-dose-only effect, or another doubt; inactive means no such curve, though single readings can be large; an effect the other way counts as inactive or inconclusive.

SMILES	HepG2 tox-1	TGFb SMAD3 inh	ATXN2 expr inh	S2 tox	ALOX12 inh	TGFb CAGA inh	HepG2 tox-2	CCL64 TGFb inh	TGFb COP inh
CC1(OC(=O)C2CCCC2)C(=O)C=C2C=C(c3ccsc3)N(C3CC3)C=C2C1=O (centres undefined)	.	.	.	.	.	/	/	/	/
Cc1cccc(C(=O)NC(=S)Nc2ccc(N3CCOCC3)cc2)c1	.	.	.	.	44.7µM	/	/	/	/
CC(=O)c1ccc(-c2cnc3c(NC=O)cc(-c4ccc(C(=O)N5CCOCC5)cc4)cn23)cc1	.	?	.	.	.	?	?	?	.
CCOC(=O)[C@]12CCCC=C1N(CCc1ccc(OC)c(OC)c1)C(=O)[C@H](CC(=O)NCc1ccccc1)C2	/	/	/	/	.	/	/	/	/
O=C1NC2(CCCC2)C(=O)N1Cc1coc(-c2cccs2)n1	/	/	/	/	.	/	/	/	/
C[C@H](NC(=O)c1nc[nH]c1C(=O)NCCCCCNC(=O)OC(C)(C)C)C(=O)OC(C)(C)C	.	?	.	?	.	.	.	?	.
NC1=NC[C@@H](Cc2ccc(O)cc2)N1CCC12CC3CC(CC(C3)C1)C2	.	10µM	?	?	?	.	.	.	.
CCC1(OC(=O)CN(C)C)C(=O)OCc2c1cc1n(c2=O)Cc2cc3c(N)cccc3nc2-1 (centres undefined)	.	3.2µM	?	?	/	5.8µM	1.8µM	?	.
CCCCC(=O)NC(c1cccc([N+](=O)[O-])c1)c1ccc2cccnc2c1O (centres undefined)	.	?	/	?	?	10µM	7.3µM	?	.
COc1ccc(CC2S/C(=N/N=C/c3ccc(O)cc3)NC2=O)cc1 (centres undefined)	.	.	.	.	.	/	/	/	/
N#Cc1cccc2c1-c1ccccc1/C2=N/NC(N)=O	.	.	?	?	/	/	/	/	/
O=C(/C=C/c1cccs1)c1ccc(N2CCOCC2)cc1	.	.	/	?	.	/	/	/	/
COc1ccc(CNC(=S)N/N=C/c2ccc(O)c(OC)c2)cc1	.	11µM	.	.	32µM	.	.	.	.
CC(C)C[C@H](NC(=O)c1nc[nH]c1C(=O)N[C@@H](CCCCNC(=O)OC(C)(C)C)C(=O)OC(C)(C)C)C(=O)OC(C)(C)C	.	18µM	.	?	.	8.2µM	.	21µM	.
Cc1cc(C)c(OCC(=O)Nc2nc(-c3ccccn3)cs2)c(C)c1	.	10µM	?	?	.	?	.	?	.
Cc1cc(C(=O)COC(=O)c2ccccc2Br)c(C)n1CC1CCCO1 (centres undefined)	.	.	.	.	.	/	/	/	/
COc1ccc(C2CC(c3c(-c4ccccc4)c4cc(Cl)ccc4[nH]c3=O)=NN2S(C)(=O)=O)cc1OC (centres undefined)	.	8.9µM	.	.	?	?	.	?	.
F[C@@H]1CN(Cc2cccnc2)C[C@@H]1OCc1nc2ccc(C(F)(F)F)cc2[nH]1	/	/	/	/	.	/	/	/	/
Cc1ccc(NC(=O)c2ccc(Nc3c([N+](=O)[O-])cc([N+](=O)[O-])cc3[N+](=O)[O-])cc2)cc1	.	13µM	20µM	/	.	8.2µM	?	6.5µM	.
CCCn1c(C2CC(=O)N(c3ccc(CC)cc3)C2)nc2ccccc21 (centres undefined)	/	/	/	/	.	/	/	/	/
O=C(Nc1ccc(Cl)c(C(F)(F)F)c1)c1ccncc1	.	.	.	.	.	/	/	/	/
COc1ccc(CN2C(=O)CSCC2=O)cc1OC	.	.	/	.	.	/	/	/	/
O=C(CSc1cccc[n+]1[O-])Nc1ccccc1C(F)(F)F	.	.	.	.	.	/	/	/	/
CCCS(=O)(=O)c1ccc(COC(=O)c2ccc(NC(C)=O)cc2)cc1	.	?	.	.	.	.	.	.	.
CCOC(=O)C(C)NC(=O)c1ccccc1 (centres undefined)	/	/	/	/	.	/	/	/	/
SMILES	HepG2 tox-1	TGFb SMAD3 inh	ATXN2 expr inh	S2 tox	ALOX12 inh	TGFb CAGA inh	HepG2 tox-2	CCL64 TGFb inh	TGFb COP inh
CCOc1ccc(S(=O)(=O)N2CCCCC2)cc1NC(=O)Cc1cc(OC)c(OC)c(OC)c1	.	.	/	.	.	/	/	/	/
COc1ccc(CN2C[C@H]3CCCN3c3cc(Br)ccc3S2(=O)=O)cc1	.	10µM	.	?	/	8.2µM	.	?	.
O=[N+]([O-])c1cccc2nc3ccccc3c(NCCCn3ccnc3[N+](=O)[O-])c12	.	0.11µM	0.27µM	?	.	0.1µM	0.21µM	0.16µM	.
CCCOc1ccc(C(=O)C(CN2CCCC2)c2ccccc2)cc1 (centres undefined)	.	?	?	?	.	/	/	/	/
C#Cc1ccc(NC(=O)C2(C)CCN2C(=O)c2ccccc2CCc2ccccc2)cc1 (centres undefined)	.	?	.	.	.	?	.	?	.
CC(=O)Oc1ccc2ccccc2c1C(NC(=O)Cc1ccccc1)c1ccccc1 (centres undefined)	.	10µM	?	?	.	29µM	?	?	.
Cc1[nH]c2ccc(F)cc2c1CC(=O)NCC(F)(F)F	/	/	/	/	.	/	/	/	/
Cc1cccc(NC(=O)COC(=O)COc2ccc3ccccc3c2)c1C	/	/	/	/	.	/	/	/	/
COc1ccc(COc2cc(-c3cccc(OC)c3)nc3ccc(N)cc23)cc1	.	7.1µM	.	/	.	3.3µM	.	1.8µM	.
CN1CCN(C2=C(NS(=O)(=O)c3ccccc3)C(=O)c3ccccc3C2=O)CC1	.	?	.	.	/	/	/	/	/
O=C(NCCc1c[nH]c2ccccc12)OCCCCOC(=O)NCCc1c[nH]c2ccccc12	.	10µM	?	18µM	.	?	16µM	18µM	.
Cc1cccc(/C=C(\c2nc3ccccc3[nH]2)S(=O)(=O)c2ccccc2)c1	.	10µM	?	?	.	4.6µM	4.6µM	5.8µM	?
Cc1c(C(=O)Oc2cccc3cccnc23)cccc1[N+](=O)[O-]	.	?	.	.	.	.	.	?	.
CCCCOc1cccc(-c2cc(C(=O)NNC(=S)NCC)c3ccccc3n2)c1	.	?	.	?	.	/	/	/	/
Cc1ccc(S(=O)(=O)N2CCN(C(=O)c3ccccc3Cc3ccccc3)CC2)c(C)c1	.	11µM	.	.	.	16µM	?	?	.

Screening results: PubChem BioAssay, National Center for Advancing Translational Sciences (NCATS)
